Experimental data taken from PubChem BioAssay (EPA / NIEHS).
Results filed as inconclusive are left out. Calls of active or inactive are those of the source. The calls were made as follows, unless noted: active = hit-call score of the fitted dose curve at least 0.9, where 1 is the maximum; inactive = score below 0.9.

How the values were obtained:
[1] = molecular target: Paired box protein Pax-6 (Homo sapiens) (UniProt P26367); experiment: ATG_Pax6_CIS: Attagene CIS-FACTORIAL HepG2 Assay for human Paired Box 6 (PAX6) (AID 2282956); conditions: HepG2 CIS-FACTORIAL PAX6 reporter transcription, RNA readout; actives raise or lower the signal
Chain of Paired box protein Pax-6 (Homo sapiens) (P26367 whole entry, looked up): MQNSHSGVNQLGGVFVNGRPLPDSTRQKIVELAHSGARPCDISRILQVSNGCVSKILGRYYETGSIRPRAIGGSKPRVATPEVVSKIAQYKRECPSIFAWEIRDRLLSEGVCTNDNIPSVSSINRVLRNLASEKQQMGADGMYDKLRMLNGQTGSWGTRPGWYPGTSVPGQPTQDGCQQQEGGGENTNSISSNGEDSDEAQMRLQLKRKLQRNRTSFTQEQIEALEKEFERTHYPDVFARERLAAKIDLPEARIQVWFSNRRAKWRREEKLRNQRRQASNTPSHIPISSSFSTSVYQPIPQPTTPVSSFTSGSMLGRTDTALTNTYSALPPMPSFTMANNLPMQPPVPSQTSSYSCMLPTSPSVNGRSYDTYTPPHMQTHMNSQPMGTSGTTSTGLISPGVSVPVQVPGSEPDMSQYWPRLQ
Outline: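 Fluorescent RT-PCR products separated by capillary electrophoresis report PAX6-linked promoter mRNA in HepG2 cells 24 h post-dose. Curves fitted bidirectionally, DMSO as negative control.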

[2] = ATG_PXRE_CIS: Attagene CIS-FACTORIAL HepG2 Assay for human Pregnane X Receptor Element (PXRE) (AID 2282957); conditions: HepG2 Attagene CIS-FACTORIAL PXRE reporter, mRNA; actives raise or lower the signal
Outline: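 Reporter transcripts under endogenous PXR-responsive cis-regulation quantified from total RNA of transfected HepG2 cells 24 h post-dosing, via RT-PCR with fluorescent primer extension and capillary electrophoresis. Gain or loss of signal fitted against DMSO baseline.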

[3] = ATG_PPRE_CIS: Attagene CIS-FACTORIAL HepG2 Assay for human Peroxisome Proliferator-activated Response Element (PPRE) (AID 2282958); conditions: HepG2 PPRE cis-element reporter, Attagene transcription factor profiling; actives raise or lower the signal
Outline: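 After human HepG2 hepatoma cells were transiently transfected with cis-promoter reporter constructs, they were exposed to test chemicals for 24 hours. Reporter RNA was then reverse-transcribed, PCR-amplified, FAM-labeled, HpaI-digested and quantified by capillary electrophoresis.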

[4] = ATG_RORE_CIS: Attagene CIS-FACTORIAL HepG2 Assay for human RAR-related Orphan Receptor Element (RORE) (AID 2282959); conditions: HepG2 Attagene cis-factorial RORE reporter, mRNA; actives raise or lower the signal
Outline: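 Measured here: transcript induction of a cis-regulated reporter in HepG2 cells transiently transfected via FuGene 6. After 24 h, RNA was processed by RT-PCR and fluorescent capillary electrophoresis; DMSO defined baseline activity.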

[5] = ATG_Sox_CIS: Attagene CIS-FACTORIAL HepG2 Assay for human SRY-box transcription factor (SOX) (AID 2282960); conditions: HepG2 Attagene cis-factorial SOX reporter, mRNA; actives raise or lower the signal
Outline: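 Using transiently transfected HepG2 cells, reporter transcription driven by cis elements was assessed 24 h after dosing. Signal was fluorescence of capillary-separated RT-PCR products, with DMSO defining baseline activity.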

[6] = molecular target: Transcription factor Sp1 (Homo sapiens) (UniProt P08047); experiment: ATG_Sp1_CIS: Attagene CIS-FACTORIAL HepG2 Assay for human Specificity Protein 1 (Sp1) (AID 2282961); conditions: HepG2 Sp1 cis-reporter transcription, actives raise or lower the signal
Chain of Transcription factor Sp1 (Homo sapiens) (P08047 whole entry, looked up): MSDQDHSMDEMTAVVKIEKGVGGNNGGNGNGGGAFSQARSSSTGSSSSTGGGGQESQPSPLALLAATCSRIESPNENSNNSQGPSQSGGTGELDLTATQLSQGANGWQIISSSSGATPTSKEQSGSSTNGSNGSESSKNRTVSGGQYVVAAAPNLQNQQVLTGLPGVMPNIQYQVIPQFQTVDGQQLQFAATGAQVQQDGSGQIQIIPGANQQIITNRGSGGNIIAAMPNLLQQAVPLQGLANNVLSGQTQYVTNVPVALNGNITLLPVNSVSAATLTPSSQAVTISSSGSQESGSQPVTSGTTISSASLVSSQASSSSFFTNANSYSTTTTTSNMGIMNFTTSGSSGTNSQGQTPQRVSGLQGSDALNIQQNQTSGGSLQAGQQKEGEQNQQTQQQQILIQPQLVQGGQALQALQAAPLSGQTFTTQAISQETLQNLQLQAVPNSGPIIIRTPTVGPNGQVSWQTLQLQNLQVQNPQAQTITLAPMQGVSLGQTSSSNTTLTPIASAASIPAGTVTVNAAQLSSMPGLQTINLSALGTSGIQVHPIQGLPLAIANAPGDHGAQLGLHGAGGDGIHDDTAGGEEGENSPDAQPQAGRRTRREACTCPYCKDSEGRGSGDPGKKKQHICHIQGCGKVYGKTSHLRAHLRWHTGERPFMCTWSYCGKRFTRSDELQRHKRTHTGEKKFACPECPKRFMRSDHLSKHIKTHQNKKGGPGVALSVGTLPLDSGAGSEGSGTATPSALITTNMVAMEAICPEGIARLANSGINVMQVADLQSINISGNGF
Outline: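 After transient transfection of HepG2 cells with cis-promoter reporter units and 24 h chemical treatment, reporter transcripts were quantified by RT-PCR and capillary electrophoresis fluorescence. Gain- and loss-of-signal fitted against DMSO.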

[7] = ATG_SREBP_CIS: Attagene CIS-FACTORIAL HepG2 Assay for human Sterol Regulatory Element Binding (SREBP) (AID 2282962); conditions: HepG2 Attagene cis-factorial SREBP reporter, mRNA; actives raise or lower the signal
Outline: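 Endogenous factor activity is measured in HepG2 through multiplexed reporter units under cis-element control. Following a 24 h incubation, reporter transcripts are reverse-transcribed, PCR-amplified and sized by capillary electrophoresis; activity is fitted in both directions relative to DMSO.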

[8] = molecular target: Signal transducer and activator of transcription 3 (Homo sapiens) (UniProt P40763); experiment: ATG_STAT3_CIS: Attagene CIS-FACTORIAL HepG2 Assay for human Signal Transducer and Activator of Transcription 3 (STAT3) (AID 2282963); conditions: HepG2, Attagene cis-factorial STAT3 reporter transcription; actives raise or lower the signal
Chain of Signal transducer and activator of transcription 3 (Homo sapiens) (P40763 whole entry, looked up): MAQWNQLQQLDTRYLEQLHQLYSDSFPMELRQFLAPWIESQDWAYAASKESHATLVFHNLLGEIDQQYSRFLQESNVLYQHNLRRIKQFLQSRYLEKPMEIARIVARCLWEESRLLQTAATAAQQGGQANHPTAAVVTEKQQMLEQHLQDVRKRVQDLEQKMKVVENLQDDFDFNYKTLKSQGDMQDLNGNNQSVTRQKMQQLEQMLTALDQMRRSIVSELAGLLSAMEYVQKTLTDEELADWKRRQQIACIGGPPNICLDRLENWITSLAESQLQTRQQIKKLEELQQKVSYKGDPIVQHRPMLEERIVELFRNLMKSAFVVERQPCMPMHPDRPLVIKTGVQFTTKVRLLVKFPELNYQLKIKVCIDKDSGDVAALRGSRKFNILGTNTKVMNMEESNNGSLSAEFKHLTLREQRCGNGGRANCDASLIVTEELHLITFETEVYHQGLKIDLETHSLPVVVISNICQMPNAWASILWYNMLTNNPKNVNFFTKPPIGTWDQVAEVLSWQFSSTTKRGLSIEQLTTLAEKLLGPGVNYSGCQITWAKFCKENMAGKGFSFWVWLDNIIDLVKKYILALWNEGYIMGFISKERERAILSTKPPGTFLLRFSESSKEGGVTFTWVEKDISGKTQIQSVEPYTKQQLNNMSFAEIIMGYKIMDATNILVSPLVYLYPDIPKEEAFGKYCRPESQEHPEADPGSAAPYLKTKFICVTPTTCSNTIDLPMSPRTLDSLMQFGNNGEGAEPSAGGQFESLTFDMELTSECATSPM
Outline: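 Readout is reporter transcript quantified by RT-PCR and capillary electrophoresis, with 6-FAM primer extension and HpaI digestion. Total RNA is taken 24 h after dosing transiently transfected HepG2 carrying cis-regulated reporter units. Bidirectional fit against DMSO.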

[9] = ATG_TA_CIS: Attagene CIS-FACTORIAL HepG2 Assay for human TA Basal Promoter (AID 2282964); conditions: HepG2 Attagene CIS-factorial TA basal promoter reporter; actives raise or lower the signal
Outline: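 Multiplexed mRNA reporter assay, HepG2, 24 h. Reporter cDNA amplified, 6-FAM primer-extended, HpaI-cut, CE-sized; DMSO = negative control and baseline.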

[10] = ATG_TAL_CIS: Attagene CIS-FACTORIAL HepG2 Assay for human TAL Basal Promoter (AID 2282966); conditions: HepG2 Attagene cis-factorial TAL promoter reporter; actives raise or lower the signal;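 also: background control endpoint measuring basal TAL promoter reporter mRNA not a specific factor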
Outline: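 Background-control endpoint: basal TAL promoter reporter transcripts in transiently transfected HepG2, measured 24 h after dosing. Read-out by RT-PCR with fluorescent primer extension and capillary electrophoresis; gain or loss of signal fitted relative to DMSO.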

[11] = ATG_TGFb_CIS: Attagene CIS-FACTORIAL HepG2 Assay for human Transforming Growth Factor (TGF) (AID 2282967); conditions: HepG2 Attagene CIS TGFb reporter, mRNA transcription; actives raise or lower the signal
Outline: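 Transcript-level reporter readout: HepG2 transfectants, 24 h exposure, RNA to cDNA, reporter-specific PCR, fluorescent primer extension, capillary sizing against ROX standards. Gain- or loss-of-signal relative to DMSO.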

[12] = ATG_VDRE_CIS: Attagene CIS-FACTORIAL HepG2 Assay for human Vitamin D Receptor Element (VDRE) (AID 2282968); conditions: HepG2 VDRE cis-reporter transcription, actives raise or lower the signal
Outline: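 Readout is VDRE-driven reporter mRNA reflecting endogenous factor activity in human HepG2 cells, sampled 24 h post-dose. Quantification used labelled RT-PCR products separated by capillary electrophoresis; bidirectional analysis relative to DMSO.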

[13] = molecular target: X-box-binding protein 1 (Homo sapiens) (UniProt P17861); experiment: ATG_Xbp1_CIS: Attagene CIS-FACTORIAL HepG2 Assay for human X-box Binding Protein 1 (XBP1) (AID 2282972); conditions: HepG2 XBP1 cis-element reporter, Attagene multiplex; actives raise or lower the signal
Chain of X-box-binding protein 1 (Homo sapiens) (P17861 whole entry, looked up): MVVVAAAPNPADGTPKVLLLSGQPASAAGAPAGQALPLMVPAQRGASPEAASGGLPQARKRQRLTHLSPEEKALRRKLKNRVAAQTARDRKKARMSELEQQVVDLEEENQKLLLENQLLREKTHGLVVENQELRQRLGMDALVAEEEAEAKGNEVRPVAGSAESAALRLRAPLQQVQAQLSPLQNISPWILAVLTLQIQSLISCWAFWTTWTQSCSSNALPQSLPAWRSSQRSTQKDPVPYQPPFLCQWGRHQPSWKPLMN
Outline: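 Multiplexed cis-reporter readout in transfected HepG2 liver cells. Exposure lasted 24 hours. Activity in either direction was fitted against DMSO as negative control and baseline.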

[14] = ATG_M_19_TRANS: Attagene TRANS-FACTORIAL HepG2 Assay for M19 Transcription Factor (Internal Marker) (AID 2282974; active = hit-call score of the fitted dose curve at least 0.9, where 1 is the maximum); conditions: HepG2 Attagene TRANS-FACTORIAL M19 internal marker reporter
Outline: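 Gain-of-signal in reporter mRNA, relative to DMSO, was scored from capillary electrophoresis fluorescence. HepG2 cells carried transiently transfected multiple reporter transcription units and were incubated with test chemicals for 24 h.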

[15] = ATG_GAL4_TRANS: Attagene TRANS-FACTORIAL HepG2 Assay for GAL4 (Internal Marker) (AID 2282976; active = hit-call score of the fitted dose curve at least 0.9, where 1 is the maximum); conditions: HepG2 Attagene TRANS GAL4 internal marker reporter
Outline: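 In transfected human HepG2 liver cells dosed 24 h, GAL4 reporter mRNA serves as a baseline marker. Detection by RT-PCR with fluorescent capillary electrophoresis, activity fitted upward relative to DMSO.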

[16] = ATG_TCF_b_cat_CIS: Attagene CIS-FACTORIAL HepG2 Assay for human T-Cell-Factor with beta-catenin (TCF/b-cat) (AID 2282965); conditions: HepG2 TCF/beta-catenin cis-reporter transcription, actives raise or lower the signal
Outline: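 Endogenous TCF/LEF activity read as reporter transcript level via RT-PCR and capillary electrophoresis fluorescence in transfected HepG2, 24 h exposure; gain or loss of signal fitted against DMSO controls.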

[17] = molecular target: Steroid hormone receptor ERR1 (Homo sapiens) (UniProt P11474); experiment: ATG_ERRa_TRANS: Attagene TRANS-FACTORIAL HepG2 Assay for human Estrogen-Related Receptor alpha (ERRa) (AID 2282971; active = hit-call score of the fitted dose curve at least 0.9, where 1 is the maximum); conditions: HepG2 Attagene TRANS reporter, ERRa transactivation
Chain of Steroid hormone receptor ERR1 (Homo sapiens) (P11474 whole entry, looked up, the tested form may be a part): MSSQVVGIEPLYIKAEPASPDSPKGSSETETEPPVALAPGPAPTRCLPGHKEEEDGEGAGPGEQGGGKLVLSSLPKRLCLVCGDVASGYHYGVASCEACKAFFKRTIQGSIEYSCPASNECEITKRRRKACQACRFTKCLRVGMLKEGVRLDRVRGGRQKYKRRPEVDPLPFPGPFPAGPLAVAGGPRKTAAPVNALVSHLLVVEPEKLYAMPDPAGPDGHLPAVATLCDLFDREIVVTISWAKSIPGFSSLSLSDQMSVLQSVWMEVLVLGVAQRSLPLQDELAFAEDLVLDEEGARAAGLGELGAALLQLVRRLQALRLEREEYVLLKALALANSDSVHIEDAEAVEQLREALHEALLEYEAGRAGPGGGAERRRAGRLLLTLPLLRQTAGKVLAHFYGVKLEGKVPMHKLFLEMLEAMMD
Outline: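 Reporter transcripts from ERRa-Gal4 chimera activity measured in transiently transfected human HepG2 cells 24 hours after dosing, using RT-PCR with 6-FAM primer extension, HpaI digestion and capillary electrophoresis; DMSO is baseline.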

[18] = molecular target: Estrogen receptor (Homo sapiens) (UniProt P03372); experiment: ATG_ERa_TRANS: Attagene TRANS-FACTORIAL HepG2 Assay for human Estrogen Receptor alpha (ERa) (AID 2282970; active = hit-call score of the fitted dose curve at least 0.9, where 1 is the maximum); conditions: HepG2 Attagene TRANS ERa GAL4 reporter, mRNA
Chain of Estrogen receptor (Homo sapiens) (P03372 whole entry, looked up, the tested form may be a part): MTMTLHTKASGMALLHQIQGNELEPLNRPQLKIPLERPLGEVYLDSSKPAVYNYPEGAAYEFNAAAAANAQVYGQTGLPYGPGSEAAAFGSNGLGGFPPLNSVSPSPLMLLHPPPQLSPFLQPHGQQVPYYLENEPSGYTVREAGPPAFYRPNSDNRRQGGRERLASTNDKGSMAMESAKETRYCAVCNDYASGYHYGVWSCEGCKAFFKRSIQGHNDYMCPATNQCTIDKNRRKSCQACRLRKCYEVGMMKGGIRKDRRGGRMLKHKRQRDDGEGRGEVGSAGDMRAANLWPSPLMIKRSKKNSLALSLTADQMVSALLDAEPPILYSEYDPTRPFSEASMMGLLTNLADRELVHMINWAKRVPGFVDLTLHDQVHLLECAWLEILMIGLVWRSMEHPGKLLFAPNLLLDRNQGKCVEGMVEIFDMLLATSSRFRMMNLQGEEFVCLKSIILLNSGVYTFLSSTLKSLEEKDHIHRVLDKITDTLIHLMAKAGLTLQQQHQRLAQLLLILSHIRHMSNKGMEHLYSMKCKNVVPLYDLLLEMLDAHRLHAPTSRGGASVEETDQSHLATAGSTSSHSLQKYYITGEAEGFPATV
Outline: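 Reporter transcripts were measured 24 h after dosing by RT-PCR with fluorescent primer extension and capillary electrophoresis. The system is transiently transfected HepG2 expressing exogenous NR-Gal4 chimeras driving GAL4-UAS reporters; DMSO is the baseline.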

Measured: AC50

CCC(C)c1ccccc1 (configuration not stated)
inactive: [1] | [2] | [3] | [4] | [5] | [6] | [7] | [8] | [9] | [10] | [11] | [12] | [13] | [14] | [15]

C1CCSC1
inactive: [1] | [2] | [3] | [5] | [6] | [7] | [8] | [9] | [16] | [10] | [11] | [12] | [17] | [13]

NNS(=O)(=O)c1ccc(Oc2ccc(S(=O)(=O)NN)cc2)cc1
inactive: [1] | [2] | [3] | [5] | [6] | [7] | [8] | [9] | [16] | [10] | [11] | [12] | [18] | [17] | [13] | [14] | [15]

COC(=O)CC(C)CCC=C(C)C (configuration not stated)
active: [2] 69.2 µM
inactive: [1] | [3] | [4] | [5] | [7] | [9] | [16] | [10] | [11] | [12] | [18] | [17] | [13] | [15]

C=CC(C)(O)CC/C=C(\C)CC (configuration not stated)
active: [2] 4.25 µM | [18] 30.3 µM
inactive: [1] | [3] | [4] | [5] | [6] | [7] | [8] | [9] | [10] | [11] | [12] | [13] | [14]

CN1CCN(C)CC1
inactive: [1] | [2] | [3] | [4] | [5] | [6] | [7] | [9] | [16] | [10] | [11] | [12] | [18] | [13] | [14]

CCCCCCCC(=O)OCC(COC(=O)CCCCCCC)OC(=O)CCCCCCC
inactive: [1] | [2] | [3] | [5] | [6] | [7] | [8] | [9] | [16] | [10] | [11] | [12] | [18] | [13] | [14] | [15]

Cn1cccc1
inactive: [1] | [2] | [3] | [4] | [5] | [7] | [8] | [9] | [10] | [11] | [12] | [18] | [13] | [14]
active: [6] 25.7 µM
